Bioassay records deposited in PubChem by National Center for Advancing Translational Sciences (NCATS).
An excerpt weighted towards active compounds, which were near 13% of everything screened.
CHX counter – affects cycloheximide protein synthesis inhibition readout, counter-screen; max response, %; 300,000 tested, 12% active; cell reporter, cycloheximide protein synthesis inhibition counterscreen; in the data active = max response mostly above about 13%, no sharp cut-off; inactive = mostly below about 14%; also: read at 38.3 µM for the half of the compounds with a filed dose
HCV inhibitor – blocks hepatitis C virus; 340,000 tested, 3.4% active; Potency, µM (series often up to 41.8 µM), actives largely listed as inhibitors; Huh7.5.1 HCVcc-Cre infection, luciferase reporter, 44 h; active = well fitted inhibition curve with a large enough effect; inconclusive = small, poorly fitted or top-dose-only effect, or another doubt; inactive = no such curve, though single readings can be large or run the other way
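Reporter virus HCVcc-Cre (~0.5 moi) infects cells exposed to compound; seeding density 1,000 cells/well with 4 h settling beforehand. Luminescence, 15 sec read, taken 44 h post-infection following a 15 min RT substrate incubation.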
Lassa entry inh – blocks Lassa virus binding to or entry into cells; Lassa virus pseudotype entry inhibition, cell reporter; Potency, µM (series often up to 37.9 µM), usual class: inhibitors; 300,000 tested, 1.2% active; AID 540256; calls by dose curve; tested in HEK293 cells; also: nearly all actives have a fitted effect of over 50% in size
Marburg entry inh – inhibitors of Marburg virus binding or cell entry. Marburg virus pseudotyped entry inhibition, cell reporter. Potency, µM (doses to about 37.8 µM), hits mostly inhibitors. 300,000 tested, 1.8% active; calls by dose curve; tested in HEK293 cells
Shiga inhibitor – Shiga toxin inhibition; AID 2315; Vero cells, Shiga toxin protein synthesis inhibition reporter; inhibition, % at 38.7 µM; 290,000 tested, 9.2% active; in the data active = inhibition mostly above about 28%, no sharp cut-off; inactive = mostly below about 43%
FMDV inh – blocks foot and mouth disease virus; FMDV antiviral cell-based qHTS; Potency, µM (doses to about 57.9 µM), usual class: inhibitors; 410,000 tested, 1.2% active; calls by dose curve; tested in HEK293T cells; also: read-out not given here; nearly all actives have a fitted effect of over 45% in size
Hits are given with their value.

How did CC1(C)CC(=O)C2=C(C1)N(c1ccc(F)cc1)C(=O)C2(NC(=O)c1ccccc1F)C(F)(F)F (stereo unspecified) do in these assays?
CHX counter: inactive; HCV inhibitor: inactive; Lassa entry inh: inactive; Marburg entry inh: inactive; Shiga inhibitor: inactive; FMDV inh: inactive

Results for COc1cccc(CNn2c(-c3cccc(C)c3)nc3ccccc3c2=O)c1 ?
CHX counter: 19.0; HCV inhibitor: inconclusive; Lassa entry inh: 18.3µM; Marburg entry inh: inconclusive; Shiga inhibitor: inactive

How did CCN(Cc1ccccc1)C(=O)c1ccc(C(=O)N(CC)Cc2ccccc2)cc1 do in these assays?
CHX counter: inactive; HCV inhibitor: inconclusive; Shiga inhibitor: inactive; FMDV inh: inconclusive

How did Fc1ccc2c(c1)[C@H]1OCC[C@H]1[C@@H](c1ccco1)N2 do in these assays?
CHX counter: inactive; HCV inhibitor: inactive; Lassa entry inh: inactive; Marburg entry inh: inactive; Shiga inhibitor: inactive; FMDV inh: inactive

What do the screens show for `COCCc1ccc(OC2(C)CCN(Cc3cccc(OC)c3OC)C2)cc1` (stereo unspecified)?
FMDV inh: inactive

How did CC(NS(=O)(=O)c1ccc(OCC(=O)NCc2ccncc2)cc1)c1ccccc1 (stereo unspecified) do in these assays?
CHX counter: inactive; HCV inhibitor: inactive; Marburg entry inh: 4.5µM; Shiga inhibitor: inactive; FMDV inh: inactive

How did O=c1[nH]nc(Cc2ccc(-c3cccc(Cl)c3)o2)c2ccccc12 do in these assays?
CHX counter: inactive; HCV inhibitor: inconclusive; Lassa entry inh: inactive; Marburg entry inh: inconclusive; Shiga inhibitor: inactive; FMDV inh: inconclusive

How did COc1cc(CNc2ccc(CNc3ncn[nH]3)cc2)ccc1OCc1ccccc1 do in these assays?
CHX counter: 48; HCV inhibitor: inconclusive; Lassa entry inh: inactive; Marburg entry inh: inconclusive; Shiga inhibitor: 40; FMDV inh: inconclusive

What do the screens show for `Cc1csc(NC(=O)COc2ccc3c(c2)CCC3)n1`?
HCV inhibitor: inactive; Lassa entry inh: inactive; Marburg entry inh: inactive; FMDV inh: inactive

How did COCN(C#N)c1nc(N(C)C)nc(N(C)C)n1 do in these assays?
CHX counter: inactive; HCV inhibitor: inconclusive; Marburg entry inh: inactive; Shiga inhibitor: inactive; FMDV inh: inactive

Results for O=c1c2sc(-c3ccccc3)cc2nc2n1CCCCC2 ?
CHX counter: 53.4; HCV inhibitor: inactive; Lassa entry inh: inactive; Marburg entry inh: inconclusive; Shiga inhibitor: 55.6; FMDV inh: inactive

Results for Cc1nn(-c2ccccc2)c(N)c1N=Nc1ccc(Cl)cc1 ?
CHX counter: 29; HCV inhibitor: inconclusive; Lassa entry inh: inconclusive; Marburg entry inh: inconclusive; Shiga inhibitor: 102; FMDV inh: inactive

Results for O=C(Nc1ccc(F)c(Cl)c1)C1CCCN(c2ncnc3onc(-c4ccc(F)cc4)c23)C1 (stereo unspecified) ?
Lassa entry inh: inactive; FMDV inh: inactive

What do the screens show for `CCc1nnc(NC(=O)CSc2nnc(-c3ccccc3O)o2)s1`?
CHX counter: 34; HCV inhibitor: inactive; Lassa entry inh: inactive; Marburg entry inh: inconclusive; Shiga inhibitor: 92; FMDV inh: inactive

What do the screens show for `O=C(COC(=O)CCC(=O)c1ccc(Cl)cc1)NCc1ccc(F)cc1`?
HCV inhibitor: inactive; Lassa entry inh: inactive; Marburg entry inh: inconclusive; FMDV inh: inactive

How did Cc1cc(C)n2nc(N)c(N=Nc3ccccc3)c2n1 do in these assays?
CHX counter: inactive; HCV inhibitor: inactive; Lassa entry inh: inactive; Marburg entry inh: inconclusive; Shiga inhibitor: inactive; FMDV inh: inactive

What do the screens show for `C=CCn1c(=S)[nH]c2cc(C(=O)Nc3ccc(OC)c(OC)c3)ccc2c1=O`?
CHX counter: inactive; HCV inhibitor: inconclusive; Lassa entry inh: inactive; Marburg entry inh: inactive; Shiga inhibitor: inactive; FMDV inh: inactive

How did Cc1ccsc1/C=N/N=C1\C(=O)Nc2ccccc21 do in these assays?
CHX counter: 40.1; HCV inhibitor: inactive; Lassa entry inh: inactive; Marburg entry inh: inactive; Shiga inhibitor: 49.0; FMDV inh: inactive

How did Cc1ccc(NCC(=O)N/N=C/c2ccc(C(=O)O)cc2)cc1 do in these assays?
CHX counter: inactive; HCV inhibitor: inactive; Shiga inhibitor: inactive; FMDV inh: inactive

Results for COc1ccc(-c2cc(-c3ccccc3)no2)cc1 ?
HCV inhibitor: inactive; FMDV inh: inactive

How did COc1cccc(Cn2cccc(NC(=O)Nc3ccccc3C)c2=O)c1 do in these assays?
CHX counter: inactive; HCV inhibitor: 10µM; Shiga inhibitor: inactive; FMDV inh: inconclusive

Results for Cc1cc(NC(=O)CCCS(=O)(=O)c2nc(-c3cccs3)cc(C(F)(F)F)n2)no1 ?
CHX counter: inactive; HCV inhibitor: 11µM; Lassa entry inh: inconclusive; Marburg entry inh: inconclusive; Shiga inhibitor: inactive; FMDV inh: inconclusive

What do the screens show for `ClCc1nnc(-c2cc3c(s2)CCCC3)o1`?
CHX counter: 50; HCV inhibitor: inconclusive; Lassa entry inh: inactive; Marburg entry inh: inactive; Shiga inhibitor: 67; FMDV inh: inactive

Results for CC(C)CC(=O)Nc1ccc2c(c1)OCO2 ?
CHX counter: inactive; HCV inhibitor: inactive; Lassa entry inh: inconclusive; Marburg entry inh: inconclusive; Shiga inhibitor: inactive; FMDV inh: inactive

What do the screens show for `Cc1nc2ccc(C(=O)Nc3ccc(N(C)C)cc3)cc2s1`?
HCV inhibitor: inactive; Lassa entry inh: inconclusive; Marburg entry inh: inactive; FMDV inh: inactive

Results for Nc1cccc(-c2cn(-c3cc4cc(C#CC5(O)CCCCC5)ccc4oc3=O)nn2)c1 ?
HCV inhibitor: inactive; Marburg entry inh: inactive; FMDV inh: inactive

What do the screens show for `COc1ccccc1-c1nnc(SCC(=O)Nc2ccccc2F)o1`?
Lassa entry inh: inactive; Marburg entry inh: inconclusive; FMDV inh: inactive

What do the screens show for `CC1CCN(CC(=O)c2ccccc2Cl)CC1`?
CHX counter: inactive; HCV inhibitor: inactive; Lassa entry inh: inactive; Marburg entry inh: inactive; Shiga inhibitor: 31.0; FMDV inh: inactive

How did COc1ccc(-c2nc(CS(=O)CC(=O)NC3CCCCC3)c(C)o2)cc1OC (stereo unspecified) do in these assays?
CHX counter: inactive; HCV inhibitor: inactive; Lassa entry inh: inactive; Marburg entry inh: inactive; Shiga inhibitor: inactive; FMDV inh: inactive

How did Cc1ccccc1CS(=O)(=O)Cc1ccc(C(=O)NCCc2ccc(Cl)cc2)o1 do in these assays?
Lassa entry inh: inconclusive; FMDV inh: 28µM

What do the screens show for `CN(C)C(CNC(=O)c1ccc(NC(=O)c2cccs2)cc1)c1ccccc1` (stereo unspecified)?
CHX counter: inactive; HCV inhibitor: inactive; Lassa entry inh: inactive; Marburg entry inh: inconclusive; Shiga inhibitor: inactive; FMDV inh: inactive

How did Nc1nc(=O)c2ccccc2s1 do in these assays?
HCV inhibitor: inactive; Lassa entry inh: inactive; Marburg entry inh: inconclusive; FMDV inh: inactive

How did O=C(NC1CCCC1)c1ccc(CS(=O)(=O)Cc2ccccc2F)o1 do in these assays?
CHX counter: inactive; HCV inhibitor: inconclusive; Shiga inhibitor: inactive; FMDV inh: inactive
